Test systems include T-47D breast; BT-549 breast; MDA-MB-435 melanoma; SW-620 colon; MCF7 breast; HCT-116 colon; HCC-2998 colon; KM12 colon.
What all share (assay): NCI-60 one-dose screen, 48 h (100 = growth as untreated, 0 = no growth, -100 = all killed)
Common to all, as to settings: 10 µM unless noted

SMILES strings stand for the structures. About 83,000 compounds went through this panel and 20% of them were active in at least one assay; those are over-represented in the sample as a whole.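 Percent growth is the endpoint: 0 to 100 indicates growth inhibition (40 means 60% inhibition), 0 means no net growth, and negative values indicate cell death.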 Values without a mark were called inactive. Calls of active or inactive are those of the source. The calls were made as follows: active = growth percent below 10; inactive = the rest.

As for `COc1ccc(C(=O)/C=C/c2cccc([N+](=O)[O-])c2)c(OC)c1`, the growth is 26.6% in the assay on T-47D breast; 4.85% (active) with BT-549 breast; 15.2% in the assay with MDA-MB-435 melanoma; -67.4% (active) in the assay with SW-620 colon; 7.98% (active) in the assay on MCF7 breast; -80.1% (active) in the assay with HCT-116 colon. In addition, the growth with HCC-2998 colon was 36.6%; with KM12 colon it was 13.2%.

For `O=C(Cc1c(F)cccc1Cl)Nc1ccc(S(=O)(=O)Nc2ncccn2)cc1`, the growth with T-47D breast is 102%; with BT-549 breast, 90.8%; in the assay on MDA-MB-435 melanoma, 101%; in the assay on SW-620 colon it was 102%; with MCF7 breast, 96.2%; in the assay with HCT-116 colon it was 102%. Also, the growth with HCC-2998 colon was 97.3%; in the assay with KM12 colon, 111%.

With `CCNCc1ccncc1`, the growth was 96.9% in the assay on T-47D breast; 114% in the assay with BT-549 breast; 95.6% in the assay on MDA-MB-435 melanoma; 100% in the assay with SW-620 colon; 96.6% with MCF7 breast; 104% in the assay with HCT-116 colon. Also, the growth was 99.5% in the assay on HCC-2998 colon and 106% in the assay on KM12 colon.

With `Clc1nc2ccccc2nc1CI`, the growth with T-47D breast was 108%; in the assay with BT-549 breast, 92%; in the assay with MDA-MB-435 melanoma, 89.2%; in the assay with SW-620 colon, 36.3%; with MCF7 breast, 91.1%; in the assay on HCT-116 colon, 23%. Further, the growth is 117% in the assay on HCC-2998 colon and 104% in the assay on KM12 colon.

For `CC/C=C\C[C@H](O)C/C=C1/C(=O)C(Cl)=C[C@@H]1C/C=C\CCCC(=O)O`, the growth is 56.9% with T-47D breast; 58.5% in the assay with BT-549 breast; 19.3% in the assay with MDA-MB-435 melanoma; 2.12% (active) in the assay on SW-620 colon; 26.3% in the assay on MCF7 breast; -88.6% (active) in the assay with HCT-116 colon. Moreover, the results for the growth with HCC-2998 colon and in the assay with KM12 colon were 76.4% and 46.4%, respectively.

Turning to `COc1cc(C2C=C(C)N=C3SC=CN32)cc(OC)c1OC` (configuration not stated), the growth is 98.8% with T-47D breast; 106% in the assay on BT-549 breast; 98.6% with MDA-MB-435 melanoma; 111% in the assay on SW-620 colon; 93.3% with MCF7 breast; 101% in the assay with HCT-116 colon. Besides, the growth in the assay on HCC-2998 colon is 106%; in the assay with KM12 colon it was 111%.

Consider `COc1cc2c(cc1OCCCCn1c(-c3cc(=O)c4ccccc4o3)nc3ccccc31)N=C[C@@H]1CCCN1C2=O`, for which the growth in the assay with T-47D breast was 79.4%; in the assay on BT-549 breast it was 101%; with MDA-MB-435 melanoma it was 94.9%; in the assay on SW-620 colon it was 86.6%; in the assay on MCF7 breast it was 72.6%; in the assay with HCT-116 colon it was 101%. In addition, the growth in the assay on HCC-2998 colon was 128%; in the assay on KM12 colon, 105%.

As to `COC(=O)CCCCCCN=Cc1c(O)c(O)c(C(C)C)c2cc(C)c(-c3c(C)cc4c(C(C)C)c(O)c(O)c(C=NCCCCCCC(=O)OC)c4c3O)c(O)c12`, the growth was 20.6% with T-47D breast; 38.6% with BT-549 breast; 17.2% with MDA-MB-435 melanoma; 17.9% in the assay on SW-620 colon; 7.98% (active) in the assay with MCF7 breast; 8.17% (active) in the assay with HCT-116 colon. Moreover, the results for the growth in the assay on HCC-2998 colon and in the assay with KM12 colon were 32.6% and 18.2%, respectively.

For `ClC1=C(Cl)C(Cl)=C(Cl)C1=Cc1ccc(Cl)cc1Cl`, the growth was -0.12% (active) with T-47D breast; -26.3% (active) in the assay with BT-549 breast; -52.4% (active) in the assay on MDA-MB-435 melanoma; -43.9% (active) in the assay with SW-620 colon; 4.25% (active) in the assay on MCF7 breast; -55.5% (active) with HCT-116 colon. The growth was -89.7% (active) in the assay on HCC-2998 colon and -78.9% (active) with KM12 colon.

Take `O=S(=O)(c1ccccc1)n1ccc(-c2ccc3c(c2)CCO3)n1`: the growth was 68.8% in the assay on T-47D breast; 96% with BT-549 breast; 104% in the assay with MDA-MB-435 melanoma; 93.6% in the assay with SW-620 colon; 83.2% in the assay with MCF7 breast; 89.1% in the assay on HCT-116 colon. For the same molecule, the growth in the assay on HCC-2998 colon was 90.8%; with KM12 colon, 91.9%.

As for `COc1ccc(/C=C/C(=O)c2ccc(NC(=O)CN3CCN(c4cc5c(cc4F)c(=O)c(C(=O)O)cn5C4CC4)CC3)cc2)cc1`, the growth with T-47D breast was 98.7%; in the assay on BT-549 breast, 92.6%; in the assay with MDA-MB-435 melanoma it was 98.6%; in the assay on SW-620 colon, 113%; in the assay with MCF7 breast it was 91.9%; in the assay with HCT-116 colon, 25.1%. The growth with HCC-2998 colon is 100%; in the assay on KM12 colon it was 106%.

For the molecule `O=C(NNC(=S)Nc1ccccc1)c1ccccn1`, the growth is 53.2% with T-47D breast; 55.1% in the assay on BT-549 breast; 48.4% with MDA-MB-435 melanoma; 42.1% with SW-620 colon; 27.2% in the assay on MCF7 breast; 26.7% in the assay on HCT-116 colon. Moreover, the growth in the assay on HCC-2998 colon is 40.6%; with KM12 colon it was 32.1%.

As to `Cc1cc(C(=O)CSc2nc3ccccc3c(=O)[nH]2)c(C)n1C`, the growth in the assay on T-47D breast was 79.9%; with BT-549 breast, 89.8%; with MDA-MB-435 melanoma, 101%; in the assay on SW-620 colon, 102%; in the assay with MCF7 breast, 95.1%; in the assay with HCT-116 colon, 106%. Moreover, the results for the growth in the assay with HCC-2998 colon and in the assay with KM12 colon were 72.9% and 96.7%, respectively.

For `C=C1C(=O)O[C@H]2[C@H]1CC/C(COC(=O)NCCc1ccc(OC)cc1)=C\CC[C@@]1(C)O[C@@H]21`, the growth is -5.43% (active) in the assay with T-47D breast; 8.9% (active) in the assay with BT-549 breast; 21.5% with MDA-MB-435 melanoma; -65.6% (active) in the assay with SW-620 colon; 2.77% (active) in the assay on MCF7 breast; -58.4% (active) with HCT-116 colon. Also, the growth was 71.1% in the assay with HCC-2998 colon and 56.9% in the assay on KM12 colon.

For the origin of these results see PubChem BioAssay (NCI).
